Screening results: PubChem, National Center for Advancing Translational Sciences (NCATS)
Nrf2 activator – Nrf2 pathway activation; Potency, µM (series often up to 46.1 µM), for inactives: top-dose activation, actives largely listed as activators; hit rate 0.31% among 410,000; AID 624171; AREc32 ARE-luciferase reporter (MCF7-derived line), luminescence, 24 h; also: % of control where 0% means no effect; nearly all actives have a fitted effect of over 65% in size
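Each well held 1000 AREc32 cells, which were incubated with compound for 24 hr at 37 deg C after overnight attachment, and ARE reporter activity was quantified by firefly luciferase luminescence.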
IDH1 R132H inh – inhibitors of human mutant IDH1 R132H; IDH1-R132H enzyme, NADPH consumption, diaphorase/resazurin fluorescence; Potency, µM (highest dose often 76.6 µM), without a hit: top-dose activity change, negative = inhibition, actives largely listed as inhibitors; hit rate 0.093% among 390,000; AID 602179; also: % is scaled to controls: 0 for no effect and ±100 for the full control effect; nearly all actives have a fitted effect of over 65% in size
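IDH1-R132H (0.5 ug/mL) preincubated 30 min with compound, then NADPH (0.016 mM) and alpha-KG (2 mM) added; 80 min at RT, pH 7.5. Remaining NADPH coupled via diaphorase/resazurin to fluorescence (540/590 nm); concentration-response curves normalized to no-enzyme control.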
Nrf2 block – Nrf2 pathway inhibition. AID 504444. A549 ARE-Fluc reporter, luciferase luminescence, 18-24 h. Potency, µM (doses to about 46 µM), for inactives: at the top dose activity change, negative = inhibition, usual class: inhibitors. hit rate 2.1% among 360,000; also: % is scaled to controls: 0 for no effect and ±100 for the full control effect; nearly all actives have a fitted effect of over 60% in size
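A549 ARE_Fluc cells, 5000/well, 5% FBS OPTI-MEM; compounds in dose-response, 18-24 h at 37 °C/5% CO2; CellTiter-Fluor viability read (Ex 405/Em 525), then BugLite luciferase luminescence = Nrf2 activity.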
A549 tox – A549 cytotoxicity, counter-screen for Nrf2 inhibitors; hit rate 0.16% among 390,000; Potency, µM (titrated, usually from 46 µM), without a hit: top-dose activity change, negative = cytotoxicity, actives largely listed as inhibitors; A549 ARE-Fluc cells, CellTiter-Fluor viability, 18-24 h; also: % is scaled to controls: 0 for no effect and ±100 for the full control effect
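Cytotoxicity counterscreen: CellTiter-Fluor fluorescence was measured in A549 ARE_Fluc cells after 18-24 h of compound exposure in a concentration series. The subsequent BugLite luminescent read reports ARE-luciferase activity.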
ELG1 repair inh – ELG1-dependent DNA repair inhibition; HEK293T ELG1-luciferase reporter, luminescence, 16 h; DNA damage induced by 5-fluorouridine; Potency, µM (titrated, usually from 46.1 µM), for inactives: at the top dose activity change, negative = inhibition, usual class: inhibitors; hit rate 2.3% among 330,000; also: % is scaled to controls: 0 for no effect and ±100 for the full control effect; nearly all actives have a fitted effect of over 55% in size
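Reporter activity after DNA damage by 5-fluorouridine is monitored. Compound-treated cells incubate 16 hr at 37 °C, then ONE-Glo is added for 30 min before luminescence reading.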
ELG1 FLuc counter – luciferase inhibition in cell-free luciferin readout for ELG1 hits; cell-free firefly luciferase luminescence counter-screen, ViewLux; AID 624247; shares compounds with ELG1 repair inh; hit rate 3% among 350; Potency, µM (top dose mostly 46.1 µM), inactives show at the top dose activity change, negative = inhibition, most hits filed as inhibitors; also: % is scaled to controls: 0 for no effect and ±100 for the full control effect
ELG1 Luc conf – confirmation of human ELG1-dependent DNA repair inhibitors | shares compounds with ELG1 repair inh | hit rate 68% among 670 | Potency, µM (highest dose often 46.1 µM), without a hit: at the top dose activity change, negative = inhibition, most hits filed as inhibitors | HEK293T ELG1-luciferase levels, luminescence; cells co-treated with 5-fluorouridine; also: % is scaled to controls: 0 for no effect and ±100 for the full control effect; nearly all actives have a fitted effect of over 55% in size
Target sequence (Q96QE3 whole entry, looked up): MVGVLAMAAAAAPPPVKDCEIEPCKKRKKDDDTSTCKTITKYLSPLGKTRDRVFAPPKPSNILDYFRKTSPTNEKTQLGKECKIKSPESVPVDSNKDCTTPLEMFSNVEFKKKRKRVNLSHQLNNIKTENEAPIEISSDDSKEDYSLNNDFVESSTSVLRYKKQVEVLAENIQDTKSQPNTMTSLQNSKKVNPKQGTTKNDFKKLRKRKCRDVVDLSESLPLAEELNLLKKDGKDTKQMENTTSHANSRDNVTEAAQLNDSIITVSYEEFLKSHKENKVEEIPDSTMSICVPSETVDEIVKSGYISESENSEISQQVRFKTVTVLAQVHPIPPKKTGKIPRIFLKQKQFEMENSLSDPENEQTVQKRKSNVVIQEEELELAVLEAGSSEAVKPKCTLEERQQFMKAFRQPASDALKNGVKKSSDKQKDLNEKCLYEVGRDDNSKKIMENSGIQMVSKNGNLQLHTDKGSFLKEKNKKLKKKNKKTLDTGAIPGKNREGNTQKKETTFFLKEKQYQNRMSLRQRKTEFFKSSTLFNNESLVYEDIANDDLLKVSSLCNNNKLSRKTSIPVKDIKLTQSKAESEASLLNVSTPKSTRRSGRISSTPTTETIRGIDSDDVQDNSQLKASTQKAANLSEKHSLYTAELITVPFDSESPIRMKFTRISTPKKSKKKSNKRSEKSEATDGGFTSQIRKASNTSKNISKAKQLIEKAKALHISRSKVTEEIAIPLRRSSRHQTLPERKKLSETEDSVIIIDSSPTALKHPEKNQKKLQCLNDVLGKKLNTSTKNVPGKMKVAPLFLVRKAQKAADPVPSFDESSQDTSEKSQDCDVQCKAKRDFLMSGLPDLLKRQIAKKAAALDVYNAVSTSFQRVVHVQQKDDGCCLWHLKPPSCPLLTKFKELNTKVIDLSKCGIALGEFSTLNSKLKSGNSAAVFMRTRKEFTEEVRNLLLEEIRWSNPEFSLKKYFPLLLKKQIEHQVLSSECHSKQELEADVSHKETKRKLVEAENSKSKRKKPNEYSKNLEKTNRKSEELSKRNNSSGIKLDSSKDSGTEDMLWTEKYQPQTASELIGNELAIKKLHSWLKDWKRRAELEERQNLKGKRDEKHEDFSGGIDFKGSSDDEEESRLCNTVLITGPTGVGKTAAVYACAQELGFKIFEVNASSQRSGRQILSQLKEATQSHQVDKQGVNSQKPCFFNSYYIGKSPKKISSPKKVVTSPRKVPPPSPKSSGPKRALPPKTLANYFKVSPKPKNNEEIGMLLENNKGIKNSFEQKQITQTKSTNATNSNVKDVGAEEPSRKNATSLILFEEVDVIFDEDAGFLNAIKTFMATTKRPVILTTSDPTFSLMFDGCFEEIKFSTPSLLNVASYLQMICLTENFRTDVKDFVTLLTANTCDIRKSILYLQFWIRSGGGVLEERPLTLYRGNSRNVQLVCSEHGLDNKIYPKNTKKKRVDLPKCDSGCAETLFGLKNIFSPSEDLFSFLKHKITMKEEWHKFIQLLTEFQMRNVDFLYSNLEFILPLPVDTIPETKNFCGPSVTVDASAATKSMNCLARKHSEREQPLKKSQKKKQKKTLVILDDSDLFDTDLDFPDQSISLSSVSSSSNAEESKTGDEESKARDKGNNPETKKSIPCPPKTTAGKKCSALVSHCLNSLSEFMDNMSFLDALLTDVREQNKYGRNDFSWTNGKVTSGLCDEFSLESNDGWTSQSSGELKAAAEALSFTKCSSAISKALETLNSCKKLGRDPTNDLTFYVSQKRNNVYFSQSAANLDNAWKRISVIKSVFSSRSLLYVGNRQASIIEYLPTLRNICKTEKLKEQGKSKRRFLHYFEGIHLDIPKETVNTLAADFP
ELG1-Luc MMS – inhibits ELG1-dependent repair under MMS stimulation in HEK293T cells; hit rate 53% among 670; HEK293T luciferase-tagged ELG1 level, MMS stimulated; shares compounds with ELG1 repair inh; Potency, µM (highest dose often 46.1 µM), for the others: top-dose activity change, negative = inhibition, usual class: inhibitors; also: % is scaled to controls: 0 for no effect and ±100 for the full control effect; nearly all actives have a fitted effect of over 60% in size
ELG1 5-FU – confirmation of ELG1 repair inhibitors: viability with 5FU; shares compounds with ELG1 repair inh; cell viability with 5-FU, ELG1-dependent repair; Potency, µM (doses to about 46.1 µM), for inactives: at the highest dose activity change, negative = viability loss, most hits filed as cytotoxic; 670 tested, under 10 active; AID 624250;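 also: ELG1-luc HEK293T cells cotreated with 5-fluorouridine at 10 µM final; viability measured 16 h after compound addition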
ELG1 MMS viab – confirmation of ELG1 repair inhibitors: viability with MMS | AID 624251 | Cell viability with MMS, ELG1-dependent DNA repair | hit rate 33% among 670 | shares compounds with ELG1 repair inh | Potency, µM (doses to about 46.1 µM), inactives show at the highest dose activity change, negative = viability loss, actives largely listed as cytotoxic;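 also: ELG1-luc HEK293T cells co-treated with 10 µM MMS; viability read 16 h after compound addition; % is scaled to controls: 0 for no effect and ±100 for the full control effect; nearly all actives have a fitted effect of over 60% in size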
Cell viab unstim – counter-screen for ELG1 repair inhibitors: unstimulated cell viability; shares compounds with ELG1 repair inh; cell viability counter-screen, unstimulated, luminescence; Potency, µM (series often up to 45.9 µM), for the others: top-dose activity change, negative = loss of viability, hits mostly cytotoxic; hit rate 8% among 900; AID 624252;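 also: compound exposure lasted 16 hours before reading; % is scaled to controls: 0 for no effect and ±100 for the full control effect; nearly all actives have a fitted effect of over 55% in size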
FLuc biochem – counter-screen for ELG1 repair inhibitors: firefly luciferase inhibition. hit rate 10% among 350. shares compounds with ELG1 repair inh. purified firefly luciferase, luminescence counter-screen. Potency, µM (doses to about 57.5 µM), without a hit: top-dose activity, negative = inhibition, actives largely listed as inhibitors; also: % is scaled to controls: 0 for no effect and ±100 for the full control effect
Active calls of the source: *; ? = inconclusive; / = no result shown. Sampled rows, rich in hits. Any-hit rate of the full collection: about 3.8%. Calls follow the shape of the dose curve; as a rule, active = well fitted curve in the direction sought with a large enough effect; inconclusive = small, poorly fitted or top-dose-only effect, or another doubt; inactive = no such curve, though single readings can be large; an effect the other way counts as inactive or inconclusive. Potency is read from the fitted curve at half-maximal effect.

SMILES	Nrf2 activator	IDH1 R132H inh	Nrf2 block	A549 tox	ELG1 repair inh	ELG1 Luc conf	ELG1-Luc MMS	ELG1 5-FU	ELG1 MMS viab	Cell viab unstim	others
CCc1cccc(NC(=O)Cn2cc(C=O)c3ccccc32)c1	0%	3%	-1%	-3%	3.7µM*	?	2.5µM*	1%	2.8µM*	-18%
Cc1cc[n+](CCC(=O)O)c2ccccc12	-1%	1%	-26%	-15%	20%	/	/	/	/	/
O=C(N/N=C/c1ccccc1)c1n[nH]c2c1CCCC2	-1%	-2%	?	-20%	?	/	/	/	/	/
COc1cc(-c2nnc(SCC(=O)c3ccc(C)cc3)o2)cc(OC)c1OC	1%	0%	2%	3%	?	/	/	/	/	/
COc1ccc(OC)c(CN2CCN(CC(=O)Nc3ccccc3C(=O)NC3CC3)CC2)c1	0%	1%	1%	-10%	?	7.1µM*	?	?	?	?
CCOCCCNC(=O)c1ccc(-n2c(-c3ccccc3)cc3c2CCC(C)C3)cc1 (stereo not drawn)	?	15%	?	-3%	/	/	/	/	/	/
O=C(Nc1nnc([C@H]2C[C@H](O)[C@@H](CO)O2)s1)NC1CCCCC1	-1%	/	/	/	/	/	/	/	/	/
N#Cc1nc(N2CCCCC2)nc(N2CCOCC2)n1	0%	-2%	?	-7%	?	/	/	/	/	/
C=C1C(c2ccc(C)cc2)=CCc2cc(C)cc(C)c21	/	/	/	/	/	/	/	/	/	?	ELG1 FLuc counter=181%;FLuc biochem=5.2µM*
O=C(CSc1nnc(-c2ccc(F)cc2)o1)Nc1ccc(S(=O)(=O)N2CCCCCC2)cc1	0%	-2%	?	0%	-3%	/	/	/	/	?	ELG1 FLuc counter=-5%;FLuc biochem=-7%
Cc1ccsc1CN(C(=O)c1oc2cc(Br)ccc2c1C)C1CCS(=O)(=O)C1 (stereo not drawn)	0%	/	?	-18%	/	/	/	/	/	/
Cc1ccc(C(C(=O)NC2CCCC2)N(Cc2ccc(F)cc2)C(=O)c2csnn2)o1 (stereo not drawn)	0%	-3%	2%	-7%	-15%	/	/	/	/	/
CN(CC(=O)Nc1ccccc1Cl)CC(=O)Nc1sc2c(c1C(N)=O)CCC2	1%	0%	-3%	-6%	4.6µM*	16µM*	?	10%	-5%	?
